Results as given in PubChem BioAssay AID588391 (Broad Institute, 2011).
Among all 350,000 compounds or so, about 180 (0.051%) were called active.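 The calls were made as follows: active = mean inhibition across replicates of 30% or more, whatever share of single replicates reach that level; inconclusive = mean inhibition below 30% while every single replicate reaches 30%; inactive = the rest.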 The full list was thinned out, with actives kept by preference.

Target: Protein disulfide-isomerase (Homo sapiens) (UniProt P07237)
Test: inhibitors of human PDI, primary screen, biochemical, turbidity, single point, plate reader (AID 588391);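 also: absorbance from insulin aggregation driven by PDI reduction with DTT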
Settings: PDI insulin aggregation turbidity, A650, 90 min; at 10 µM; stronger effect = higher value

Sequence of Protein disulfide-isomerase (Homo sapiens) (P07237 whole entry, looked up): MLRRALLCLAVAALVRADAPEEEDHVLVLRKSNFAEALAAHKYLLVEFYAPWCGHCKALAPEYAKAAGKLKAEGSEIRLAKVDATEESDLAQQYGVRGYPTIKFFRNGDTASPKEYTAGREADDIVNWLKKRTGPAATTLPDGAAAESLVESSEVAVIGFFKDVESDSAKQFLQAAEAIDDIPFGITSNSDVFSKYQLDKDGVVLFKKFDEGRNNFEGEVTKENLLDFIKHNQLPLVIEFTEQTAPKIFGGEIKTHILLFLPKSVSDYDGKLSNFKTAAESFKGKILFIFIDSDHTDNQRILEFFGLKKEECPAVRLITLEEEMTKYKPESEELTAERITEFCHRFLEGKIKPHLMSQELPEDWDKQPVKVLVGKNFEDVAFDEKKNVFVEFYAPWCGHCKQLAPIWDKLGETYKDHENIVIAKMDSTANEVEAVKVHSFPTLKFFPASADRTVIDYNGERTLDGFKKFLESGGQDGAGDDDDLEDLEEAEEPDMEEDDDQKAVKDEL

inhibition, inactive:
CC1(C(=O)NCc2cccc3ccccc23)CCN1Cc1ccc(-c2ccccc2)o1 (configuration not stated) -7.12%
COc1cccc(-c2ccc3c(c2)N(Cc2ccccc2OC)C(=O)C(C)S3)c1 (configuration not stated) 0.226%
CCOC(=O)c1ccc(-c2ccc3ncnc(N(C)Cc4sccc4C)c3c2)o1 -3.79%
O=C(NCc1ccc(F)cc1)c1cc(C2CCCCN2C(=O)c2ccccn2)on1 (configuration not stated) -12%
CCCNC(=O)C1(C)CCCN(Cc2c(C)nn(-c3ccccc3)c2C)C1 (configuration not stated) 1.08%
O=C(NC(c1ccc(Cl)cc1)c1cnccn1)C1CCN(Cc2ccc(Cl)cc2)CC1 (configuration not stated) -28.5%
Cc1cc(O)ccc1-c1cc(C(=O)NCc2cc(C(F)(F)F)cc(C(F)(F)F)c2)[nH]n1 -11.3%
CCc1nc2c(OCCC3CCCCC3)cccn2c1N(C)C(=O)c1ccco1 4.27%
CCCNC(=O)C1(C)CCCN(C(=O)c2oc3ccccc3c2C)C1 (configuration not stated) 10.4%
CC1(C(=O)NS(=O)(=O)c2ccc3ccccc3c2)CCN1C(=O)C1(c2ccc(Cl)cc2)CCC1 (configuration not stated) 8.48%
COc1cccc(-c2cnc(C(O)c3ccccc3OC)[nH]2)c1 (configuration not stated) 10.9%
CCc1ccc(OC2(C)CCN(CCOc3ccc(C)cc3)C2)cc1 (configuration not stated) -1.04%
COc1ccccc1CNC(=O)c1cc(-c2cc(F)ccc2OC)n[nH]1 -13.3%
CC1(C(=O)NS(=O)(=O)c2cccc(F)c2)CCN1C(=O)Cc1cc(F)ccc1F (configuration not stated) 9.62%
CC(=O)Nc1ccc(CNc2nc(NCCN(C)C)nc3cc(-c4ccccc4)sc23)cc1 -1.45%
OC(c1ccccc1)c1nc(-c2cnc3ccccc3c2)cs1 (configuration not stated) 4.04%
CCOC(=O)C1CCCN(C(=O)c2ccc(N(C)C)cc2)CC1 (configuration not stated) -4.95%
CCc1nc2c(OCc3ccc(C(F)(F)F)cc3)cccn2c1N(C)C(=O)CC(C)C -3.58%
CC(=O)c1ccc(-c2cnc3c(NC=O)cc(-c4cccc(NS(C)(=O)=O)c4)cn23)cc1 16.7%
O=C(Nc1ccc(N2CCOCC2)cc1)c1cccc2c(-c3ccc(F)c(F)c3)coc12 6.12%
COc1ccc(Cl)cc1-c1cc(C(=O)Nc2cc(OC)c(OC)c(OC)c2)[nH]n1 -0.731%
CCOC(=O)c1c(-c2ccccc2)oc2cc(Br)c(O)c(C=O)c12 6.15%
CCCNC(=O)C1(C)CCN(Cc2csc(-c3ccc(Cl)cc3)n2)C1 (configuration not stated) 14.3%
CC1(Cc2ccccc2C#N)C(=O)Nc2ccc(-c3ccc4[nH]ccc4c3)cc21 (configuration not stated) 7.54%
COc1ccc(-c2cc(NC=O)c3ncc(-c4cc(OC)c(OC)c(OC)c4)n3c2)c(OC)c1 2.23%
O=C1N=C(N2CCc3ccccc3C2)S/C1=C\c1ccc(O)cc1 -5.75%
NC(Cc1ccccc1)c1csc(Nc2cc(Oc3ccccc3)ncn2)n1 (configuration not stated) 0.811%
CCC(=O)N1CCC(C)(C(=O)Nc2cc(OC)c(OC)c(OC)c2)C1 (configuration not stated) -1.21%
CSc1ccc(CNC(=O)C2(C)CCCN2C)cc1 (configuration not stated) -9.77%
COc1ccc(-c2ccc(C(=O)NC(C)C)c3occc23)c(C)c1 -1.92%
CCc1nc2c(OCc3ccc(Cl)cc3Cl)cccn2c1N(C)C(=O)C(C)C 1.84%
CCc1nc2ccc(C(=O)NC3CCN(Cc4ccccc4)CC3)cn2c1N(CC)CCOC -3.56%
CCNC(=O)C1(C)CCN(Cc2ccc(C(=O)OCC)o2)C1 (configuration not stated) 8.45%
Cc1nc2c(OCc3ccc(Cl)cc3Cl)cccn2c1N(C)CC1CC1 -3.07%
CCCNC(=O)c1cc(C2CCCCN2S(=O)(=O)c2ccc(C#N)cc2)on1 (configuration not stated) 9%
Cc1ccc(Sc2ccc(NC(=O)c3ccc(F)cc3)cc2C#N)cc1 1.62%
CC1(C(=O)NCc2ccc3c(c2)OCO3)CCN1CCc1ccccc1 (configuration not stated) 3.4%
CCOCCC(=O)Nc1ccc2c(c1)c(=O)n(C)n2-c1ccc2ccccc2c1 -6.74%
CCCOc1ccc(F)cc1-c1cc(C(=O)NCc2ccc(F)cc2)[nH]n1 -0.369%
CN1CCN(C(=O)c2ccc(-c3cc4nc(NCc5cccnc5)n(C)c(=O)c4s3)cc2)CC1 16.2%
CC(C)Cc1ccc(-c2cc3nc(NCc4cccc(Cl)c4)ccn3n2)cc1 -8.06%
CCc1nc2ccc(C(=O)N(C)CCN(C)C)cn2c1N(CC)CCOC 12.7%
CC(=O)NN=C(C)c1ccc(NC(=O)C2CC2)cc1 11.5%
Cc1ccc(C(NC(=O)C2CCN(CCOc3ccc(Cl)cc3Cl)CC2)c2ccccn2)cc1 (configuration not stated) 2.42%
CCc1nc2ccc(C(=O)Nc3cc(-c4ccccc4)ccc3OC)cn2c1N(CC)CC(=O)N(C)C -5.43%
Cc1ccc(-c2cnc(C(O)c3cc(Cl)cc(Cl)c3)[nH]2)cc1 (configuration not stated) -2.73%
CCOC(=O)c1c(NC(C)=O)sc2c(O)c(Br)ccc12 3.13%
COc1ccc(Br)c(Cn2c(C)c(C(=O)NCc3cccs3)sc2=O)c1 6.08%
CCCC/C=C/c1cccc2nncn12 15.4%
CCN(CC)C(=O)C1CCCN(Cc2cccc(Cl)c2)C1 (configuration not stated) -5.23%
CC(=O)Nc1ccc(C=CC(=O)c2ccc([N+](=O)[O-])cc2)cc1 -14.3%
O=C(c1cc(C2CCCCN2S(=O)(=O)c2ccccc2)on1)N1CCOCC1 (configuration not stated) -7.54%
CCCNC(=O)c1cc(C2CCCCN2C(=O)OC)on1 (configuration not stated) 5.56%
OC(c1ccc(Cl)cc1)c1ncc(-c2ccc(Cl)cc2)[nH]1 (configuration not stated) -6.36%
O=C(CSc1nc2cccc(F)c2c(=O)n1-c1ccccc1)Nc1ccc2c(c1)CCC2 -4.77%
O=C(NCc1cccnc1)c1ccc2nc([C@@H]3O[C@H](CO)[C@H](O)[C@H](O)[C@H]3O)[nH]c2c1 -7.99%
CCOC(=O)c1[nH]c2ccc(OC)cc2c1NC(=O)N1CCOCC1 -4.02%
CS(=O)(=O)/C(C#N)=C/c1cccn1S(=O)(=O)c1ccc([N+](=O)[O-])cc1 6.24%
COc1cccc(C(O)c2ncc(-c3ccc4ccccc4c3)[nH]2)c1 (configuration not stated) 7.38%
Cc1cccnc1C(NC(=O)C1CCN(Cc2ccc(Cl)c(Cl)c2)CC1)c1ccc(Cl)cc1 (configuration not stated) -20.8%
CC(C)Cn1cc(-c2cncc3nccn23)cn1 -0.067%
Cc1ccc(CNC(=O)Nc2nnc([C@H]3C[C@H](O)[C@@H](CO)O3)s2)cc1 -0.839%
CCCNC(=O)C1(C)CCN(C(=O)c2ccccc2OC(F)(F)F)C1 (configuration not stated) 12.9%
OC[C@@H]1CN(Cc2ccncc2)C[C@H](n2cnc3c(N4CCN(c5ccccc5)CC4)ncnc32)O1 -1.41%
CCCNC(=O)c1cc(C2CCCCN2S(=O)(=O)c2cn(C)cn2)on1 (configuration not stated) -5.28%
CCCc1ccc(C(O)c2ncc(-c3cccc(OC)c3)[nH]2)cc1 (configuration not stated) -4.13%
CN(C)C(=O)c1cccc(-c2cnc3sc(NCc4ccc5c(c4)OCO5)nn23)c1 9.47%
CC(C)Oc1cc(F)ccc1-c1cc(C(=O)Nc2ccc(F)cc2)[nH]n1 10.8%
CCNC(=O)C1CCCN(C(=O)c2ccc(OC)cc2OC)CC1 (configuration not stated) -2.37%
CC(=O)Nc1ccc(-c2ccnc3c2CC(C(=O)NC(C)C)O3)cc1 (configuration not stated) -7.94%
CCc1nc2ccc(C(=O)NCc3ccc(OC)cc3)cn2c1N(CC)Cc1cccc(Br)c1 19.2%
OC(c1cc(Cl)cc(Cl)c1)c1ncc(-c2ccccc2C(F)(F)F)[nH]1 (configuration not stated) -0.656%
CCOC(=O)c1c(-c2ccccc2)oc2ccc(OCC(=O)NN)cc12 -2.38%
CCCCC(=O)N(C)c1c(CC)nc2c(OCc3ccc(Cl)cc3Cl)cccn12 -3.52%
CC(C)(C)c1ccc(S(=O)(=O)NC(=O)C2(C)CCN2C(=O)CC2CC2)cc1 (configuration not stated) 4.79%
CC(=O)Nc1cccc(-c2cc3nc(NCc4cccnc4)n(C)c(=O)c3s2)c1 -1.23%
Cc1ccccc1Cn1c(C)c(C(=O)NCc2cccc(C(F)(F)F)c2)sc1=O -0.337%
O=C(CCc1n[nH]c(=O)[nH]c1=O)N/N=C/c1ccc(Br)o1 2.19%
OCCN1CCN(c2ncnc3c2ncn3[C@H]2CN(Cc3ccco3)C[C@@H](CO)O2)CC1 -4.02%
COc1ccc(CC(N)c2csc(NC(=O)Cc3ccccc3)n2)cc1 (configuration not stated) 8.14%
CCOC(=O)c1c(CN2CCOCC2)n(-c2ccccc2)c2ccc(O)cc12 27.2%
COc1ccc(C2CC(c3cccc(OC)c3)=NN2c2ccc(S(N)(=O)=O)cc2)cc1 (configuration not stated) -2.45%
CCCS(=O)(=O)NC(=O)C1(C)CCN(C(=O)c2sccc2C)C1 (configuration not stated) 4.32%
O=C(CCC(=O)N/N=C/c1ccc(Br)o1)N/N=C/c1ccc(Br)o1 -7.35%
CS(=O)(=O)c1cccc(-c2ccc3nncn3c2)c1 1.16%

inhibition, active:
CCOc1cc(N2CCOCC2)c(OCC)cc1NC(=O)COC(=O)[C@H](Cc1c[nH]c2ccccc12)NC(C)=O 44.5%
Cc1cc(C)n2nc(CNS(=O)(=O)c3c(F)c(F)c(F)c(F)c3F)nc2n1 127%
